Most compounds without a hit are left out; they make up all but 7.5% or so of the library.
FLuc modulator = counter-screen for miR-21 project: firefly luciferase inhibitors or activators. actives 6.9% (n = 360,000). Potency, µM (doses to about 57.5 µM), without a hit: at the top dose activity change, negative = inhibition, actives largely listed as inhibitors. purified FLuc, Km substrates, luminescence inhibition. P08659. AID 588342;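 note: plate controls were vehicle for no effect and reference inhibitor for full effect; nearly all actives have a fitted effect of over 55% in size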
Target sequence (P08659 whole entry, looked up): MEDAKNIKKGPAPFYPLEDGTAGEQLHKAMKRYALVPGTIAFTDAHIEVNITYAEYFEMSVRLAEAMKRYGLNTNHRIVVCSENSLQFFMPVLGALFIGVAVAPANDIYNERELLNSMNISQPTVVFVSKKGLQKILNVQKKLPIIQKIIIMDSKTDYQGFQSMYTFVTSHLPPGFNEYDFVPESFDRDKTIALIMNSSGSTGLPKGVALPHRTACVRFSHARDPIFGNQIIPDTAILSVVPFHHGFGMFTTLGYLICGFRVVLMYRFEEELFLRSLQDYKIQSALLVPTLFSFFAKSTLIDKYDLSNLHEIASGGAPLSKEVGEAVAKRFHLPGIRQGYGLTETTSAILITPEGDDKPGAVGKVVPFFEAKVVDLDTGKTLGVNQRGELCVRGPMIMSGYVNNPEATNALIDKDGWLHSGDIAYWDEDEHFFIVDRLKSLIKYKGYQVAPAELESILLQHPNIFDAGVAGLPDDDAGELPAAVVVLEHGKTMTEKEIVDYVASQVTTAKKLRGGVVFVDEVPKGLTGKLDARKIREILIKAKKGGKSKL
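Biochemical qHTS of compounds, final roughly 60 µM downward over six points, against 10 nM purified firefly luciferase using Km concentrations of substrates (10 uM D-luciferin, 10 uM ATP) in Tris acetate pH 7.5 buffer; luminescence output.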
KinaseGlo FLuc = counter-screen: inhibitors of Kinase-Glo firefly luciferase | Q27757 | Kinase-Glo luciferase, ATP luminescence, 8 min | Potency, µM (doses to about 38.3 µM), for inactives: at the top dose activity change, negative = inhibition, actives largely listed as inhibitors | actives 0.28% (n = 200,000); note: % is set by controls: 0 for no effect and ±100 for the full control effect; nearly all actives have a fitted effect of over 60% in size
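Light output from Kinase-Glo luciferase with luciferin and 10 uM ATP in 50 mM imidazole pH 7.2, KCl, MgCl2, Tween 20, BSA; compound pin-delivered, 8-min ambient incubation, then luminescence read.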
Rab9 prom act = Rab9 promoter activation; actives 2.8% (n = 320,000); AID 485297; Huh7 Rab9 promoter-luciferase reporter, luminescence, 24 h; Potency, µM (titrated, usually from 9.22 µM), inactives show at the highest dose activation, negative = inhibition, actives largely listed as activators; note: % of control where 0% means no effect; nearly all actives have a fitted effect of over 60% in size
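Luminescence from Amplite-detected luciferase (10 minutes, ambient) reports Rab9 promoter activation. Before that, stable Rab9-luciferase Huh7 cells (1500/well, reduced-serum OP-MEM I plus 10% FBS) were exposed to compound for 24 hours at 37C.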
ELG1 genotox = induces genotoxicity in HEK293T cells with luciferase-tagged ELG1; actives 1.3% (n = 330,000); Potency, µM (series often up to 46 µM), for the others: at the highest dose activity change, positive = activation, actives largely listed as activators; HEK293T ELG1-luciferase reporter, luminescence, 16 h; note: % of control where 0% means no effect; nearly all actives have a fitted effect of over 60% in size
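Step 1: seed 2,000 HEK293T ELG1-luciferase cells per well. Step 2: add compound or DMSO, incubate 16 hr at 37 °C. Step 3: ONE-Glo, 30 min at room temperature, read luminescence.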
NPC1 promoter act = NPC1 promoter activation. Potency, µM (top dose mostly 9.22 µM), without a hit: at the top dose activation, hits mostly activators. Huh7 NPC1 promoter luciferase reporter, 24 h. actives 2.4% (n = 320,000); note: % of control where 0% means no effect; nearly all actives have a fitted effect of over 60% in size
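Huh7 cells stably carrying NPC1 promoter–luciferase, plated in Opti-MEM with 10% FBS for 2 h, were exposed to compound in DMSO for 24 h at 37 °C; luciferase reagent was added for 10 min and luminescence read.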
SMN2 splice enh = increases expression of the SMN2 splice variant | HEK293 SMN2-luciferase splicing reporter, luminescence, 30-36 h | actives 2.8% (n = 210,000) | Potency, µM (highest dose often 46.1 µM), inactives show at the highest dose activity change, positive = activation, most hits filed as activators; note: % of control where 0% means no effect; nearly all actives have a fitted effect of over 55% in size
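qHTS luciferase splicing reporter: luminescence rises when SMN2 exon 7 is included in transfected HEK293 cells. Compound exposure lasted 30-36 h at 37C, with 4.5 mM final sodium butyrate as control, followed by a ONE-Glo read.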
The depositor's hits bear a star; ? = inconclusive; · = no result given; [ ] = dose if it differs, or a comment. Calls come from the whole dose curve; as a rule, active = well fitted curve in the direction sought with a large enough effect; inconclusive = small, poorly fitted or top-dose-only effect, or another doubt; inactive = no such curve, though single readings can be large; an effect the other way counts as inactive or inconclusive. Potency is the fitted concentration of half-maximal effect.

SMILES | FLuc modulator | KinaseGlo FLuc | Rab9 prom act | ELG1 genotox | NPC1 promoter act | SMN2 splice enh
N#Cc1ccc(NC(=O)COC(=O)c2cccnc2Cl)cc1 | · | · | · | 0% | · | ·
CCOc1ccccc1-n1c(SCC(=O)Nc2ccccc2C(=O)O)nc2ccccc2c1=O | 12µM* | · | ? | -11% | ? | ·
Cc1ccoc1C(=O)Nc1ccc(CC(=O)O)cc1 | 1.7µM* | -29% | -4% | ? | -2% | ?
CC(=O)Nc1ccc2c(c1)CCCC2 | -14% | · | 7% | 3% | 3% | ·
O=C(N/N=C/c1ccccc1C(=O)O)c1cccc(S(=O)(=O)N2CCOCC2)c1 | 12µM* | · | 1% | 1% | 1% | ·
COc1ccc(/C=C2\SC(=O)N(CCNC(=O)C3CC4C=CC3C4)C2=O)cc1 (stereo not given) | 6.7µM* | 0% | 0.71µM* | ? | 2.8µM* | 25µM*
CC1=C([N+](=O)[O-])C(c2ccccc2Cl)NC(=O)N1C (stereo not given) | -1% | · | 3% | -2% | 4% | ·
COC(=O)c1cc(Cl)c(NC(=O)c2cc3ccccc3o2)cc1OC | -6% | 0% | 1.8µM* | 0% | ? | 5%
O=C(O)c1cccc(CSc2nnc(-c3ccc(Cl)cc3)o2)c1 | 19µM* | · | -1% | 17% | -1% | ·
O=[N+]([O-])c1ccc(CSc2ncnc3c2ncn3[C@@H]2O[C@H](CO)[C@H](O)[C@H]2O)cc1 | · | -8% | · | · | · | -17%
CCn1cc([N+](=O)[O-])c(C(=O)Nc2nc3ccc(OC)cc3s2)n1 | 24µM* | -3% | 0.32µM* | 7% | 0.4µM* | -4%
Cc1ccc(S(=O)(=O)NN=Cc2ccc(N3CCOCC3)cc2)cc1[N+](=O)[O-] | · | · | · | 1% | · | ·
CCOC(=O)C1(Cc2cccc(OC)c2)CCN(C2CCOCC2)CC1 | 3µM* | -4% | ? | ? | ? | ·
C/C(=N\Nc1ccccn1)c1ccc(C(C)C)cc1 | 9.5µM* | 0% | ? | 13% | ? | ?
CC1CCN(CCCNC(=O)c2cc3sccc3n2C)CC1 | -3% | · | -8% | 3% | 0% | ·
C/C(=N\NC(=O)c1ccc(O)cc1O)c1cccnc1 | 9.5µM* | · | ? | 11% | 24% | ·
COC(=O)c1cccc(NC(=O)c2cc3sccc3n2C)c1 | 15µM* | 1% | 1.8µM* | ? | 1.3µM* | 11µM*
COC(=O)c1ccccc1NC(=O)Cn1ncc2c(C)n(Cc3ccc(F)cc3)c(C)c2c1=O | -3% | · | · | · | · | -23%
COc1ccc(OCc2cc(C(=O)N3CCCN(C(C)=O)CC3)no2)c(Cl)c1 | 27µM* | · | 30% | ? | ? | ·
Cc1cccc(CS(=O)(=O)CC2Nc3ccc(C(=O)NCc4ccccc4Cl)cc3NC2=O)c1 (stereo not given) | -16% | · | · | · | · | ·
O=C(Nc1cccc(NC(=O)c2ccccc2Cl)c1)c1ccc(F)cc1 | ? | · | -2% | -1% | 2% | ·
CC(C)N(C(=O)c1nn(C)c2c1CSc1ccccc1-2)C1CCCCC1 | -1% | · | -2% | -10% | 1% | ·
CCOC(=O)c1cc(-c2ccccc2)n(CCCC(=O)Nc2ccc(C)cc2Cl)c1C | -6% | · | · | · | · | ·
COc1ccc(-c2noc(CCCC(=O)O)n2)cc1 | 11µM* | -1% | -17% | -1% | -17% | 25%
COc1cccc(C(=O)Nc2nnc(S(=O)(=O)N3CCCc4ccccc43)s2)c1 | 2% | · | · | · | · | ·
SMILES | FLuc modulator | KinaseGlo FLuc | Rab9 prom act | ELG1 genotox | NPC1 promoter act | SMN2 splice enh
Cc1nc(-c2ccc(S(=O)(=O)N3CCN(c4cc(Cl)ccc4C)CC3)cc2)co1 | 2% | · | · | · | · | ·
Cc1cc(C(=O)OCC(=O)c2ccc(Br)s2)no1 | 9.5µM* | 10% | 0% | 0% | -10% | -7%
O=S(=O)(Nc1cccc(-c2ccc(N3CCOCC3)nn2)c1)c1cc(Cl)ccc1Cl | 7.6µM* | · | ? | ? | 19% | ·
O=C(NCCN1CCOCC1)c1cc(-c2ccc(Cl)c(Cl)c2)on1 | -1% | · | 2% | 0% | -4% | ·
CCCCn1cc(S(=O)(=O)c2ccc(C)c(C)c2)c(=O)c2cc(F)c(N(CC)CC)cc21 | -10% | · | · | · | · | ·
O=[N+]([O-])c1cccc(N/N=C/c2cc([N+](=O)[O-])ccc2O)c1 | ? | 6% | 30% | ? | ? | 20%
COc1cccc(CNC(=O)c2cnc(N3CCCC3)nc2C)c1 | -8% | · | · | · | · | ·
O=C(Nc1nnc(C(F)(F)F)s1)c1ccc(Br)s1 | 8.5µM* | 0% | 12% | 11% | ? | ?
COc1ccc(C(=O)NCC(c2ccc3c(c2)OCO3)N2CCN(c3ccccc3F)CC2)cc1 (stereo not given) | -4% | · | · | · | · | ·
O=C(COC(=O)C12CC3CC(CC(Br)(C3)C1)C2)Nc1ccc2[nH]c(=O)[nH]c2c1 | 7% | · | -1% | 1% | 1% | ·
Cc1ccc(/C=C/C(=O)c2ccc(C)cc2)cc1 | 1.3µM* | 0% | 23% | ? | 10% | -1%
CN1CCc2c(sc(/N=C/c3c[nH]c4ccccc34)c2C(N)=O)C1 | ? | · | -1% | -12% | 13% | ·
CC(=O)Nc1ccc(NC(=O)C(C)Sc2n[nH]c(-c3ccc(C)cc3)n2)cc1 (stereo not given) | 24µM* | · | ? | 3% | 13% | ·
Nc1c(-c2cccc(Cl)c2)cnc2c(-c3ccccc3)cnn12 | 4.3µM* | · | ? | ? | 1.3µM* | ·
COC(=O)c1ccccc1NC(=O)CN1CCC(C(=O)c2ccc3c(c2)OCCO3)CC1 | -19% | 11% | -2% | -11% | -4% | -32%
COc1ccc(-c2csc(NCc3ccco3)n2)cc1 | 1.1µM* | -5% | 0.56µM* | ? | 0.89µM* | 13µM*
Cc1ccc(-c2onc3ccc(C=O)cc23)cc1 | ? | -1% | ? | 5.2µM* | ? | ?
COCCNC(=O)c1cc(Sc2ccc(F)cc2F)nc2ccccc12 | -8% | · | · | · | · | ·
CC(C)c1ccc(NC(=O)C2CSC3(C)CCC(=O)N23)cc1 (stereo not given) | -2% | · | -1% | 0% | 0% | ·
Cc1c2cnn(-c3ccccc3)c(=O)c2c(C)n1CC(=O)NCc1ccccc1 | -1% | · | · | · | · | -5%
O=C(CN1C(=O)/C(=C\c2cccc(Br)c2)Oc2ccccc21)NCCCN1CCOCC1 | 6.7µM* | · | -6% | 0%[9.26 µM] | -1% | ·
CC(C)(C)C(=O)Nc1ccc(C(=O)Nc2cccc(Oc3ccc(C(=O)O)c(C(=O)O)c3)c2)cc1 | 1.5µM* | · | 0% | -4% | 4% | ·
Cc1cc(C)c(C#N)c(SCc2ccc(C(=O)O)cc2)n1 | -2% | · | -4% | 0% | 8% | ·
COc1ccc2nc(SCc3cccc(C)c3)nc(C)c2c1 | 11µM* | 3% | 4µM* | ? | ? | 20µM*
